Hit rate of the full screen: of about 69,000 compounds, about 8,600 (12%) showed an effect of 50% or more. The full list was thinned out, with strong results kept by preference.

The subject of the assay is Plasmodium berghei. Put plainly: Screen against P. berghei liver stage (PbLuc), transformed with Luciferase, at 10uM. It is filed as functional, HepG2. Particulars: tested at 10 uM.
Turning to `Cc1nn(CCO)c(C)c1CNC1CCCCc2ccccc21` (stereo not given), the INHIBITION is recorded as 17.8%. Turning to `Cc1ccccc1S(=O)(=O)NC(=O)CSc1ccc2c(c1)OCCO2`, the INHIBITION amounted to 5.65%.

As for `COCc1nc(CNC2CCCc3c2cnn3C(C)(C)C)cs1` (stereo not given), the INHIBITION is 2.02%. In the case of `CNc1nc(CNC(=O)Nc2ccc(OC(C)C)cc2C)cs1`, the INHIBITION is given as 57.2%.

Consider `CN(CCc1noc(C2CC2)n1)C(=O)CN1C(=O)COc2ccccc21`, for which the INHIBITION is given as -37.9%. Consider `CCOCC(O)CN1CCN(C(=O)c2cc(C)ccc2OC)CC1` (stereo not given), for which the INHIBITION came to -35.7%. Regarding `Cc1cc(NC(=O)c2nn(C3CCS(=O)(=O)C3)c3c2CCCC3)no1` (stereo not given), the INHIBITION is 26.7%. As for `O=C(NC1CC1)[C@@H]1CCO[C@@H]2CCN(C3CCOCC3)C[C@@H]21`, the INHIBITION was determined as 26.8%.

As for `CCN(CC1CCOC1)C(=O)c1cn2ccc(C)cc2n1` (stereo not given), the INHIBITION is recorded as 30.5%.

On to `COCCNc1nnc(-c2cnc(C)cn2)s1`, for which the INHIBITION turned out to be -54.1%. For the molecule `CCCNC(=O)CCNc1cncc(-n2nc(C)cc2C)n1`, the INHIBITION came out at -2.03%. Take `CN(CC(=O)NS(=O)(=O)c1ccsc1)Cc1ccccc1`: the INHIBITION is 9.76%.

`CCOc1ccc(C(=O)NCc2ccnc(N3CCCC3)c2)cn1`: the INHIBITION stood at 70.5%. In the case of `Cn1cc(CN2C[C@H]3CCC[C@@]3(COc3ccccn3)C2)cn1` it was 67.5%; in that of `COCCNC(=O)Cn1cc(NC(=O)c2cccc(Cl)c2Cl)cn1`, -3.83%; in that of `CC(C)NC(=O)N1CCCn2cnc(CO)c2C1`, -3.77%. Consider `Fc1ccccc1OCCc1cc(C2CCNC2)n[nH]1` (stereo not given), for which the INHIBITION is listed as -14.1%. For the molecule `O=C(C[C@@H]1COC[C@H]2CN(Cc3ccccc3)C[C@@H]12)N1CCCC1`, the INHIBITION was 41.2%.

As for `CS(=O)(=O)c1cc(S(N)(=O)=O)ccc1NCC1CCCO1` (stereo not given), the INHIBITION is given as 30%. In the case of `Cn1cc(CC2CC(=O)N(Cc3ccc(Cl)cc3)C2=O)cn1` (stereo not given) it was 8.12%. Consider `Cc1cnc(CNCc2cn(CCN3CCSCC3)nc2C)cn1`, for which the INHIBITION amounted to 4.68%.

Take `Cn1c(C(=O)N2CCOCC2)nc2c1CCN(c1ncccn1)C2`: the INHIBITION is 14.2%. As to `Cc1cc(CN2CCC3(CC2)C(=O)NCCN3CC2CC2)oc1C`, the INHIBITION amounted to 42.7%. With `Cc1nccc(NCc2cncc3c2CCN(CC2CC2)C3)n1`, the INHIBITION came out at 84.7%. Take `Cc1cncc(C2CCCN(C(=O)c3scnc3C)C2)n1` (stereo not given): the INHIBITION was determined as 51.7%. As for `O=C(NCCO)c1sc2ncccc2c1C1CN(C2CCCC2)CCO1` (stereo not given), the INHIBITION is recorded as -10.4%. Take `CC(C)(C)C(=O)N1CC[C@@H]2[C@H](CC1)N(S(C)(=O)=O)CCS2(=O)=O`: the INHIBITION is 37.1%.

For `COCCc1noc(CN2CCCC(Cn3nc(C)nc3C)C2)n1` (stereo not given), the INHIBITION is 40.9%. For `CN1CCN(CCCNC(=O)C2CCCCC2)CC1`, the INHIBITION came out at -24%. In the case of `CCCNS(=O)(=O)c1ccc2[nH]c(=O)cc(C)c2c1` it was 14.3%; in that of `O=C(CCN1CCCC(CO)(CC2CC2)C1)NCc1cccc(Cl)c1` (stereo not given), 4.66%. In the case of `Cc1nc(N2CCOCC2)nc2c1CCN(C(=O)N1CCCC1)CC2` it was 39.5%. Turning to `Cc1oc(C(C)C)cc1C(=O)N1C[C@@H]2CC[C@H]1CN(C(=O)N(C)C)C2`, the INHIBITION was -14.3%.

As for `CC1COCCN1C(=O)Cc1cc(Cl)c2c(c1)OCCCO2` (stereo not given), the INHIBITION is recorded as 0.348%. In the case of `CCC(C)(CC)NC(=O)COc1nn(C)c2nc(C)cc(C)c12`, the INHIBITION is listed as 48.1%.

Take `Cn1cc(CCNC(=O)N2CCCC(Cc3nccn3C)C2)cn1` (stereo not given): the INHIBITION was 33%. For the molecule `CCCN(CC1COc2ccccc2O1)C(=O)C1=NN(C)C(=O)CC1` (stereo not given), the INHIBITION is recorded as 42.4%. Turning to `Cc1nn2cccnc2c1C(=O)N1CCCC(n2ccnc2C)C1` (stereo not given), the INHIBITION is listed as 2.3%. For the molecule `Cc1cc(C(=O)N(C)S(=O)(=O)C(C)C)ccc1F`, the INHIBITION is 61.9%. On to `CCCc1nc(C)c(CNc2nc(C)nc3onc(C)c23)s1`, for which the INHIBITION is recorded as 81.4%.

Regarding `CC(C)C(C(=O)N1CCN(Cc2ccccn2)CC1)n1cncn1` (stereo not given), the INHIBITION was -24.5%.

For the molecule `CC1(C(N)=O)CN(CC2CCOCC2)CCO1` (stereo not given), the INHIBITION is 26.3375%. As for `CC(C)Sc1ccc(C(C)NC(=O)CNS(C)(=O)=O)cc1` (stereo not given), the INHIBITION is recorded as 38%.

With `Cc1nn(C)c(C)c1-c1cnc(CC2CCNCC2)cn1`, the INHIBITION was 21.1%. For `CC1CN(Cc2nccn2C)CCN1c1ccc2nncn2n1` (stereo not given), the INHIBITION worked out at 57.4%. Turning to `Cc1ccccc1-c1noc(CN2CCC(N3CCNC3=O)CC2)n1`, the INHIBITION was found to be 88.2%.

For the molecule `CCN(c1cccc(F)c1)S(=O)(=O)c1cc(C(=O)O)cc2c1CCC2`, the INHIBITION is 38.6%. The result for `CC(CNC(=O)c1cc(C2CC2)on1)N1CCc2ccccc21` (stereo not given) reads -51.5%. The result for `c1cncc(COCC2CC[C@H]3[C@H](CCN3CC3CCOCC3)O2)c1` (stereo not given in full) reads 78.8%; that for `CC(NC(=O)Nc1cccnc1N1CCCC1)c1ccccn1` (stereo not given), -17.9%; that for `COc1cccc(CC(=O)N2CCCC2c2nc(C)c(F)c(O)n2)c1` (stereo not given), 3.91%. As for `CC1COCCN1C(=O)Cc1cc(Cl)c2c(c1)OCCO2` (stereo not given), the INHIBITION was determined as 26.8%. As to `Cc1ccc(C(=O)NCCNCC2CNc3ccnn3C2)cc1F` (stereo not given), the INHIBITION is given as 59.3%. With `CC(C)N1CCC(CC(=O)N(C)CC(=O)c2ccc(O)cc2)CC1`, the INHIBITION is reported as 1.98%. `COCC(=O)NCc1cccc(OCCN(C)C2CCOCC2)c1`: the INHIBITION is listed as 88.1%. As to `Cc1cc(CN(C)C(=O)c2ccc(Cl)cc2N2CCCC2=O)no1`, the INHIBITION is -9.37%. The result for `Cc1cc(N2CCC(NC(=O)CCc3ccco3)CC2)nc(C)n1` reads 38.7%.

On to `COCCNc1ccc(CNCc2cnc3nc(C)cc(C)n23)cc1`, for which the INHIBITION is given as -45.7%. Consider `Cc1ccc(C(=O)N2CCOC3(CCCC3)C2)c(=O)[nH]1`, for which the INHIBITION is 51.7%.

Take `O=C1CCC2(CCCN(c3ncc(F)cn3)CC2)N1Cc1ccccc1` (stereo not given): the INHIBITION amounted to -2.17%. Take `Cc1oc(C(=O)O)cc1S(=O)(=O)Nc1ccc(Cl)cc1F`: the INHIBITION is recorded as -20.2%. For `CSC(C)C(=O)N(C)C1CCN(c2ccc(Cl)cc2)CC1` (stereo not given), the INHIBITION came to 35.5%. `Cc1nsc(N2CCCN(C(=O)CCc3ccsc3)CC2)n1`: the INHIBITION was determined as 15.7%. In the case of `CC(C)(C)C(=O)NCC(=O)NCC1CCCS1` (stereo not given) it was 91.1%; in that of `CCCN1C[C@H](NC(=O)c2cc(C)no2)[C@@H](c2ccc(OC)cc2)C1`, 35.2%.

The values are drawn from ChEMBL document CHEMBL4513216, “Probing the Open Global Health Chemical Diversity Library for Multistage-Active Starting Points for Next-Generation Antimalarials” (ACS Infect Dis, 2020).
